Most compounds without a hit are left out; they make up all but 22% or so of the library.
CYP2C9 act: CYP2C9 (human) activation. recombinant CYP2C9, luciferin-H conversion, luminescence; active compounds read high; factor 1 = untreated enzyme, 0 = blocked. hit rate 1.4% among 96,000. activation factor at 5 µM. P11712;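 active means activation factor of 2 or more for CYP2C9 at a 5 µM dose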
Target sequence (P11712 whole entry, looked up): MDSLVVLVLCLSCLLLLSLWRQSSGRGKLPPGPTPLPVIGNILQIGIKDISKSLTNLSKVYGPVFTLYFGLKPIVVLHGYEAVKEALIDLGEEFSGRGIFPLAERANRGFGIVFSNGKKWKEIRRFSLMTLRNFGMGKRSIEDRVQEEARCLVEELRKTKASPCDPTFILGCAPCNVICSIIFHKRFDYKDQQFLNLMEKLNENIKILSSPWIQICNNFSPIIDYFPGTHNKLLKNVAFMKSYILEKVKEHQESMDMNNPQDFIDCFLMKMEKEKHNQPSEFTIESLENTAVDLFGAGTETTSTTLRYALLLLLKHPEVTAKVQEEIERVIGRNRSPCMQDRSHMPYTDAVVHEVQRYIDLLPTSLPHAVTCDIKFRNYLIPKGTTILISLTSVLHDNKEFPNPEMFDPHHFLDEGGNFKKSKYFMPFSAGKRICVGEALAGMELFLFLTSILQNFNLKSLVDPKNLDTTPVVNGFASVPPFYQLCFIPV
CYP2C9 inhib: inhibitors of human CYP2C9; P11712; inhibition, % at 5 µM; AID 777; hit rate 20% among 96,000; CYP2C9 Supersomes, luciferin-H conversion, luminescence;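 active means blocking of liver enzyme CYP2C9 beyond about 50% at 5 µM, limit read from the data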
CYP2C19 inh: human CYP2C19 inhibition | hit rate 21% among 96,000 | inhibition, % at 5 µM | CYP2C19 Supersomes, luciferin-H EGE luminescence, 30 min | P33261 | AID 778;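 active means CYP2C19 inhibition above a set limit at 5 µM in the primary screen, cut at about 50% in these data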
F-actin modifier: alters cytoskeleton assembly in HUVEC cells | hit rate 0.18% among 91,000 | inhibition, % at 2 µM | HUVEC TNFa F-actin phalloidin imaging, high content;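 active means inhibition above the batch mean plus 3 SD and confirmed as a hit by visual image inspection, cut at about 30% in these data, passing the limit was not always enough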
E-sel TNF inh: TNF alpha driven E-selectin expression inhibition | HUVEC TNFa-induced E-selectin immunofluorescence, high content | inhibition, % at 2 µM | hit rate 0.71% among 120,000;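 active means inhibition above the batch mean plus 3 SD, and confirmed as a hit on visual image review, cut at about 43% in these data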
CYP2C19 activ: activators of human cytochrome P450 2C19 | 96,000 tested, under 10 active | AID 1025 | activation factor at 5 µM | recombinant CYP2C19, luciferin-H EGE luminescence; active compounds read high; 0 = fully inhibited enzyme, 1 = untreated enzyme;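 active means activation factor of at least 2 at 5 µM in the primary screen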
Hits are given with their value.

For CC(=O)c1ccc(NC(=O)c2ccn[nH]2)cc1 the results were CYP2C9 act inactive, CYP2C9 inhib 69, CYP2C19 inh inactive, F-actin modifier inactive and CYP2C19 activ inactive.
For Cc1ccccc1S(=O)(=O)Nc1nc2ccccc2nc1N1CCOCC1 the results were CYP2C9 act inactive, CYP2C9 inhib 70, CYP2C19 inh inactive, F-actin modifier inactive, E-sel TNF inh inactive and CYP2C19 activ inactive.
CCOC(=O)C1CCCN(C(=O)c2ccccc2NC(C)=O)C1 (stereo not given) was read as CYP2C9 act inactive, CYP2C9 inhib inactive, CYP2C19 inh inactive, F-actin modifier inactive, E-sel TNF inh inactive and CYP2C19 activ inactive.
`COc1cccc(S(=O)(=O)Nc2cccc(C(=O)N3CCOCC3)c2)c1` gave F-actin modifier inactive and E-sel TNF inh inactive.
Screening COc1ccc2nc(NC(=O)C3CCCN(S(=O)(=O)c4cccc5nsnc45)C3)sc2c1 (stereo not given) returned CYP2C9 act inactive, CYP2C9 inhib 86, CYP2C19 inh 78, F-actin modifier inactive, E-sel TNF inh inactive and CYP2C19 activ inactive.
CCOC(=O)COc1ccc(S(=O)(=O)Nc2ccc3c(c2)OCCO3)cc1 was read as CYP2C9 act inactive, CYP2C9 inhib inactive, CYP2C19 inh inactive, F-actin modifier inactive, E-sel TNF inh inactive and CYP2C19 activ inactive.
For CCN(CC(=O)Nc1ccccc1Br)Cc1nc2ccccc2c(=O)[nH]1 the results were CYP2C9 act inactive, CYP2C9 inhib inactive, CYP2C19 inh 54, F-actin modifier inactive, E-sel TNF inh inactive and CYP2C19 activ inactive.
Screening O=C(c1ccccc1NS(=O)(=O)c1cccc(C(F)(F)F)c1)N1CCc2ccccc21 returned E-sel TNF inh inactive.
COc1ccc(C2NC(=O)NC(C)=C2C(=O)Nc2cccc(C)c2C)cc1 (stereo not given) was read as CYP2C9 act inactive, CYP2C9 inhib inactive, CYP2C19 inh inactive, F-actin modifier inactive, E-sel TNF inh inactive and CYP2C19 activ inactive.
`O=C(N/N=C\c1ccc(Oc2ccccc2)cc1)c1csnn1` gave E-sel TNF inh inactive.
Screening Cc1c(C(=O)N/N=C/c2ccc(Cl)cc2)[nH]c2ccc(Cl)cc12 returned E-sel TNF inh inactive.
COc1ccc(-c2cc(-c3cccs3)c(C#N)c(SCC(=O)NCc3ccccc3)n2)cc1 was read as CYP2C9 act inactive, CYP2C9 inhib 53, CYP2C19 inh inactive, F-actin modifier inactive and CYP2C19 activ inactive.
`COc1ccc(/C=N/NC(=O)c2cccc([N+](=O)[O-])c2)cc1OS(=O)(=O)c1ccc(C)cc1` gave CYP2C9 act inactive, CYP2C9 inhib inactive, CYP2C19 inh inactive, F-actin modifier inactive, E-sel TNF inh inactive and CYP2C19 activ inactive.
`COc1ccc(/C=c2/sc3nc(-c4ccccc4)c(-c4ccccc4)n3c2=O)cc1` gave E-sel TNF inh inactive.
`CN(C)C(C(=O)NC1CCCCC1)c1ccc(Cl)cc1` (stereo not given) gave CYP2C9 act inactive, CYP2C9 inhib inactive, CYP2C19 inh 56, E-sel TNF inh inactive and CYP2C19 activ inactive.
For Cc1ccc2c(Cl)cc(Cl)c(OCC(=O)Nc3cccc(S(N)(=O)=O)c3)c2n1 the results were E-sel TNF inh inactive.
O=C(CN1C(=O)c2ccccc2C1=O)Nc1ccc(Cl)cn1 was read as E-sel TNF inh inactive.
`Cc1ccc(C(C)C)c(OCC(=O)Nn2c(=O)[nH]c3ccccc3c2=O)c1` gave E-sel TNF inh inactive.
CCOc1ccc2nc(NC(=O)CCC(=O)c3cccs3)sc2c1 was read as CYP2C9 act inactive, CYP2C9 inhib inactive, CYP2C19 inh inactive, F-actin modifier inactive, E-sel TNF inh inactive and CYP2C19 activ inactive.
For CC(Oc1ccc(Cl)cc1)c1ccnn1S(=O)(=O)c1ccccc1 (stereo not given) the results were CYP2C9 act inactive, CYP2C9 inhib inactive, CYP2C19 inh 82, F-actin modifier inactive, E-sel TNF inh inactive and CYP2C19 activ inactive.
Screening CCc1cccc(CC)c1NC(=O)COC(=O)c1ccc2c(c1)S(=O)(=O)c1ccccc1C2=O returned E-sel TNF inh inactive.
For CC1SC(c2ccccc2Cl)NC1=O (stereo not given) the results were CYP2C9 act inactive, CYP2C9 inhib inactive, CYP2C19 inh inactive, F-actin modifier inactive, E-sel TNF inh inactive and CYP2C19 activ inactive.
Cc1cc(C(F)(F)F)nc(SCC(=O)NC2CC3CCC2C3)n1 (stereo not given) was read as CYP2C9 act 2.1, CYP2C9 inhib inactive, CYP2C19 inh 83, F-actin modifier inactive, E-sel TNF inh inactive and CYP2C19 activ inactive.
For Cc1cccc(NC(=O)c2cc(S(=O)(=O)c3ccccc3)ccc2Cl)c1 the results were CYP2C9 act inactive, CYP2C9 inhib 94, CYP2C19 inh 80, F-actin modifier inactive, E-sel TNF inh inactive and CYP2C19 activ inactive.
`O=C(/C=C(/c1ccc(Cl)cc1)n1cncn1)c1ccccc1` gave E-sel TNF inh inactive.
`CCCCOc1ccc(/C=N/NC(=O)c2csc(C)c2C)cc1` gave CYP2C9 act inactive, CYP2C9 inhib 60, CYP2C19 inh 65, F-actin modifier inactive, E-sel TNF inh inactive and CYP2C19 activ inactive.
`CCCC(=O)Nc1ccccc1NC(C)=O` gave CYP2C9 act inactive, CYP2C9 inhib inactive, CYP2C19 inh inactive, F-actin modifier inactive, E-sel TNF inh inactive and CYP2C19 activ inactive.
For CC1CCN(c2cc(N3CCC(C)CC3)c([N+](=O)[O-])cc2/C=C(\C#N)c2nn(-c3ccccc3)c(N)c2C#N)CC1 the results were CYP2C9 act inactive, CYP2C9 inhib 80.8, CYP2C19 inh 51.0, F-actin modifier inactive, E-sel TNF inh inactive and CYP2C19 activ inactive.
CCOc1ccc(S(=O)(=O)Nc2ccc(S(=O)(=O)N3CCOCC3)cc2)cc1 was read as CYP2C9 act inactive, CYP2C9 inhib 60, CYP2C19 inh inactive, F-actin modifier inactive, E-sel TNF inh inactive and CYP2C19 activ inactive.
Screening CC1CC(C)CN(C(=O)CCCn2c(=S)[nH]c3ccccc3c2=O)C1 (stereo not given) returned CYP2C9 act inactive, CYP2C9 inhib inactive, CYP2C19 inh 85, F-actin modifier inactive, E-sel TNF inh inactive and CYP2C19 activ inactive.
Screening Cc1ccc(NC(=O)c2cc(=O)c3ccccc3o2)c(C)c1 returned E-sel TNF inh inactive.
For Cc1ccccc1S(=O)(=O)Cc1ccc(C(=O)N2CCN(C3CCCCC3)CC2)o1 the results were E-sel TNF inh inactive.
`O=C1/C(=C/c2cccnc2)Oc2cc(OS(=O)(=O)c3ccc(F)cc3)ccc21` gave CYP2C9 act inactive, CYP2C9 inhib 84, CYP2C19 inh inactive, E-sel TNF inh inactive and CYP2C19 activ inactive.
For COc1cccc(NC(=O)CSc2ccc3nnc(-c4ccncc4)n3n2)c1 the results were CYP2C9 act inactive, CYP2C9 inhib inactive, CYP2C19 inh inactive, F-actin modifier inactive and CYP2C19 activ inactive.

Assay outcomes deposited in PubChem by several laboratories.
